Key:
Experiment in all cases: log2 ratio of Biotin-Ahx-Ub-VS probe labelling (fragment/DMSO); higher = less target engagement (more negative = stronger competition), active = hit call of the paper (q ≤ 0.05, log2 ratio ≤ -1)
Conditions in all cases: compound concentration: 200 uM; treatment time: 3 h
USP9X = USP9X (UniProt Q93008)
Method in brief: (§1)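 Fragment (200 µM) or vehicle was incubated for 3 h with triplicate HEK293T lysate samples of 495 µg, which were then treated with Biotin-Ahx-Ub-VS at 0.5 µM final for 1 h. Labelled DUBs were enriched on NeutrAvidin, digested with LysC and trypsin, and analysed by diaPASEF LC-MS/MS. Values are average log2 fragment/vehicle ratios from an unpaired t-test on global-median-normalised Spectronaut label-free quantities, using proteins with ≥2 unique peptides.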

UniProt O00487 = biological target: UniProt O00487
Method in brief: as §1

UniProt O00507 = biological target: UniProt O00507
Method in brief: as §1

UniProt P51784 = biological target: UniProt P51784
Method in brief: as §1

UniProt Q5T2D3 = biological target: T1, UniProt Q5T2D3
T1 sequence (whole entry): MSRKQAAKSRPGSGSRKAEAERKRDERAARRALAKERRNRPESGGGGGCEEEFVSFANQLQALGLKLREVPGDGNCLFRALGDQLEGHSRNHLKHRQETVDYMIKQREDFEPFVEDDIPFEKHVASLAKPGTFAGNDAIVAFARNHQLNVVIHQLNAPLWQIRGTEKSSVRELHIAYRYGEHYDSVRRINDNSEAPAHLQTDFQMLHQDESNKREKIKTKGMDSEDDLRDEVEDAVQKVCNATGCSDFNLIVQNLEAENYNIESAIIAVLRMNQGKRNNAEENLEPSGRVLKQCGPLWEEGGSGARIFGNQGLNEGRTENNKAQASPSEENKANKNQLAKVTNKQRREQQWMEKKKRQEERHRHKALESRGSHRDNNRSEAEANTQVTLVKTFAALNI
Method in brief: as §1

UniProt Q8TE49 = biological target: T2, UniProt Q8TE49
T2 sequence (whole entry): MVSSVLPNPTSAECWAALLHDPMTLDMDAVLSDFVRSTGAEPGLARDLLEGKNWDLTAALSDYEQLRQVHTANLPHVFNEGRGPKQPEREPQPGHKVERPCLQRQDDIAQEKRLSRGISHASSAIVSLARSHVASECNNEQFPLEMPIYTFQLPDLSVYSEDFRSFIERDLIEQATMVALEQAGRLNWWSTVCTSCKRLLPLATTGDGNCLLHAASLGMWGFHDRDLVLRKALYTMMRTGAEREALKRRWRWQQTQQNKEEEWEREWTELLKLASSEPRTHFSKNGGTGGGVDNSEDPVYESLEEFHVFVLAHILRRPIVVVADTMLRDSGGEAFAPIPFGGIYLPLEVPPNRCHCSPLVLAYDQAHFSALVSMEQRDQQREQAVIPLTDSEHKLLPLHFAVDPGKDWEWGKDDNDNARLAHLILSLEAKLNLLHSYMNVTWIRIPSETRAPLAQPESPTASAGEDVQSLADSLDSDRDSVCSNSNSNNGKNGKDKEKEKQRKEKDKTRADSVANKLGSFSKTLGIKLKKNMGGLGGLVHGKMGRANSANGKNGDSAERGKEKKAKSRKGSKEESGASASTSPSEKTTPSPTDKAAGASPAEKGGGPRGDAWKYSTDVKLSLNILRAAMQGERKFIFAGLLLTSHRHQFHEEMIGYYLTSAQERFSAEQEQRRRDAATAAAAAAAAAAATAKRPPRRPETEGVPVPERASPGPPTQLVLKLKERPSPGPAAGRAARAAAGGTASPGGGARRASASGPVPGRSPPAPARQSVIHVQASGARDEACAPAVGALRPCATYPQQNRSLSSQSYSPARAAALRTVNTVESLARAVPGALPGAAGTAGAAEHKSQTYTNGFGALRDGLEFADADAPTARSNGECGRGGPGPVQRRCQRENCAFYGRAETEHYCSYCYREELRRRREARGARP
Method in brief: as §1

UniProt Q9P2H5 = biological target: T3, UniProt Q9P2H5
T3 sequence (whole entry): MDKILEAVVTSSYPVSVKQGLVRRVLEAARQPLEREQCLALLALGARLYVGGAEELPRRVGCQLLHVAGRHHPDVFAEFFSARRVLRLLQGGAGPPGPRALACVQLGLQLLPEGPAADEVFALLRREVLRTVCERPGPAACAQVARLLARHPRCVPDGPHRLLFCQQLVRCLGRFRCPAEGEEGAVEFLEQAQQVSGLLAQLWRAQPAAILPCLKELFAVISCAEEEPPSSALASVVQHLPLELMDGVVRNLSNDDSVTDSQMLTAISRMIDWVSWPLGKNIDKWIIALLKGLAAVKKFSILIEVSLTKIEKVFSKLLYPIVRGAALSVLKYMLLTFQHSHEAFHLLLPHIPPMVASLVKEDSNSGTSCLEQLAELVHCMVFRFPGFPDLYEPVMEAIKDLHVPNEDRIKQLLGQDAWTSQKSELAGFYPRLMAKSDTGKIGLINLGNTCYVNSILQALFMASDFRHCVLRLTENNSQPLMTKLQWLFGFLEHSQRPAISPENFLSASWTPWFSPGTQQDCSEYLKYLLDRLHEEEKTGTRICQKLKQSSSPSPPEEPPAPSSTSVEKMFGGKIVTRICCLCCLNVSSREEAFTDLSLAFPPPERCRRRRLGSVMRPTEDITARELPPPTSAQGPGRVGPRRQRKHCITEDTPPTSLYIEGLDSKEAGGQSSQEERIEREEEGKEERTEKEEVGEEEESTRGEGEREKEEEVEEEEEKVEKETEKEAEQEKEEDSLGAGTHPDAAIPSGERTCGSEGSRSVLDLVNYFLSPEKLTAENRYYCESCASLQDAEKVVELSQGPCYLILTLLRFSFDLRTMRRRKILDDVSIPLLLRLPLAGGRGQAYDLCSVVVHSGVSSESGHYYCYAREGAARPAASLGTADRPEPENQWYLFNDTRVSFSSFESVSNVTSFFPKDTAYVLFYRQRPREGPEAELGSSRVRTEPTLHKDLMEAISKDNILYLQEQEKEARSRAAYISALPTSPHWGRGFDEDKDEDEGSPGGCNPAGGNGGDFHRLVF
Method in brief: as §1

UniProt Q9UGI0 = biological target: T4, UniProt Q9UGI0
T4 sequence (whole entry): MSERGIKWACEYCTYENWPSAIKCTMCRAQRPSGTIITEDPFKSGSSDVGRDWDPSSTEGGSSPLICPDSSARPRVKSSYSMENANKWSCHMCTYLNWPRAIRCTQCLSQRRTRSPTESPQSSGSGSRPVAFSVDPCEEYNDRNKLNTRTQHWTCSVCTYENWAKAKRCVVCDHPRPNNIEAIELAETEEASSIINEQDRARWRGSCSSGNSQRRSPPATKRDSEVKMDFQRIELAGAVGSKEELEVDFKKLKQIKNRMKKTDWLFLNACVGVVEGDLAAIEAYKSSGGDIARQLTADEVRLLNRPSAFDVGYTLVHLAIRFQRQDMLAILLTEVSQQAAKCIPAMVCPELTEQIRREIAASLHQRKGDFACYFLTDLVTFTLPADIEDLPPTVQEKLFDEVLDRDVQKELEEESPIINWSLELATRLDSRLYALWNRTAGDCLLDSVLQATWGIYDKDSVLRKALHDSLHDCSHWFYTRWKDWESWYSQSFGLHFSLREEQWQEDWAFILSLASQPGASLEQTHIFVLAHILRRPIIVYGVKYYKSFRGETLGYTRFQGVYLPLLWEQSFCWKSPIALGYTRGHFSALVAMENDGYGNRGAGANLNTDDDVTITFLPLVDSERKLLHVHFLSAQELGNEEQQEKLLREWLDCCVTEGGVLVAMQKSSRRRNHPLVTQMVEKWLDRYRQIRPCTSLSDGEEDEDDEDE
Method in brief: as §1

YOD1 = biological target: T5, YOD1 (UniProt Q5VVQ6)
T5 sequence (whole entry): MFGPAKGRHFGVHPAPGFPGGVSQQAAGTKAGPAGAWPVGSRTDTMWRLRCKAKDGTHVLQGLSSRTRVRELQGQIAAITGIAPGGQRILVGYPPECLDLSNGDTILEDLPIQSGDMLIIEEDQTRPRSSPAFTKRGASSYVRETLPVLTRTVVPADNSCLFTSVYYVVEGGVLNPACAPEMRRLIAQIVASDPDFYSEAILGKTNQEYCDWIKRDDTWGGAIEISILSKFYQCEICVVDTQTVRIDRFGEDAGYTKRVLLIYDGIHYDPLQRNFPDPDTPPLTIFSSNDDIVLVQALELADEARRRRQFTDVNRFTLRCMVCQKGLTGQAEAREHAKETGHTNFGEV
Method in brief: as §1

Measured: log2 ratio of Biotin-Ahx-Ub-VS probe labelling

Sequence of UniProt O00487 (O00487 whole entry): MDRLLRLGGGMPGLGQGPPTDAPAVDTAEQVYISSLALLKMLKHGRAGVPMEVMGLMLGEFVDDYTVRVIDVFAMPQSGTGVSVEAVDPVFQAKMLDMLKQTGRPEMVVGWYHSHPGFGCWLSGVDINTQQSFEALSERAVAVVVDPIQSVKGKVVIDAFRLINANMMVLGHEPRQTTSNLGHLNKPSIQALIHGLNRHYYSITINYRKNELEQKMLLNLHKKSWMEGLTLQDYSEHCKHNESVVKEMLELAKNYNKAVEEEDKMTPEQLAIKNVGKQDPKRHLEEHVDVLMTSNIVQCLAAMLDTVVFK
Sequence of USP9X (Q93008 whole entry, the tested form may be a part): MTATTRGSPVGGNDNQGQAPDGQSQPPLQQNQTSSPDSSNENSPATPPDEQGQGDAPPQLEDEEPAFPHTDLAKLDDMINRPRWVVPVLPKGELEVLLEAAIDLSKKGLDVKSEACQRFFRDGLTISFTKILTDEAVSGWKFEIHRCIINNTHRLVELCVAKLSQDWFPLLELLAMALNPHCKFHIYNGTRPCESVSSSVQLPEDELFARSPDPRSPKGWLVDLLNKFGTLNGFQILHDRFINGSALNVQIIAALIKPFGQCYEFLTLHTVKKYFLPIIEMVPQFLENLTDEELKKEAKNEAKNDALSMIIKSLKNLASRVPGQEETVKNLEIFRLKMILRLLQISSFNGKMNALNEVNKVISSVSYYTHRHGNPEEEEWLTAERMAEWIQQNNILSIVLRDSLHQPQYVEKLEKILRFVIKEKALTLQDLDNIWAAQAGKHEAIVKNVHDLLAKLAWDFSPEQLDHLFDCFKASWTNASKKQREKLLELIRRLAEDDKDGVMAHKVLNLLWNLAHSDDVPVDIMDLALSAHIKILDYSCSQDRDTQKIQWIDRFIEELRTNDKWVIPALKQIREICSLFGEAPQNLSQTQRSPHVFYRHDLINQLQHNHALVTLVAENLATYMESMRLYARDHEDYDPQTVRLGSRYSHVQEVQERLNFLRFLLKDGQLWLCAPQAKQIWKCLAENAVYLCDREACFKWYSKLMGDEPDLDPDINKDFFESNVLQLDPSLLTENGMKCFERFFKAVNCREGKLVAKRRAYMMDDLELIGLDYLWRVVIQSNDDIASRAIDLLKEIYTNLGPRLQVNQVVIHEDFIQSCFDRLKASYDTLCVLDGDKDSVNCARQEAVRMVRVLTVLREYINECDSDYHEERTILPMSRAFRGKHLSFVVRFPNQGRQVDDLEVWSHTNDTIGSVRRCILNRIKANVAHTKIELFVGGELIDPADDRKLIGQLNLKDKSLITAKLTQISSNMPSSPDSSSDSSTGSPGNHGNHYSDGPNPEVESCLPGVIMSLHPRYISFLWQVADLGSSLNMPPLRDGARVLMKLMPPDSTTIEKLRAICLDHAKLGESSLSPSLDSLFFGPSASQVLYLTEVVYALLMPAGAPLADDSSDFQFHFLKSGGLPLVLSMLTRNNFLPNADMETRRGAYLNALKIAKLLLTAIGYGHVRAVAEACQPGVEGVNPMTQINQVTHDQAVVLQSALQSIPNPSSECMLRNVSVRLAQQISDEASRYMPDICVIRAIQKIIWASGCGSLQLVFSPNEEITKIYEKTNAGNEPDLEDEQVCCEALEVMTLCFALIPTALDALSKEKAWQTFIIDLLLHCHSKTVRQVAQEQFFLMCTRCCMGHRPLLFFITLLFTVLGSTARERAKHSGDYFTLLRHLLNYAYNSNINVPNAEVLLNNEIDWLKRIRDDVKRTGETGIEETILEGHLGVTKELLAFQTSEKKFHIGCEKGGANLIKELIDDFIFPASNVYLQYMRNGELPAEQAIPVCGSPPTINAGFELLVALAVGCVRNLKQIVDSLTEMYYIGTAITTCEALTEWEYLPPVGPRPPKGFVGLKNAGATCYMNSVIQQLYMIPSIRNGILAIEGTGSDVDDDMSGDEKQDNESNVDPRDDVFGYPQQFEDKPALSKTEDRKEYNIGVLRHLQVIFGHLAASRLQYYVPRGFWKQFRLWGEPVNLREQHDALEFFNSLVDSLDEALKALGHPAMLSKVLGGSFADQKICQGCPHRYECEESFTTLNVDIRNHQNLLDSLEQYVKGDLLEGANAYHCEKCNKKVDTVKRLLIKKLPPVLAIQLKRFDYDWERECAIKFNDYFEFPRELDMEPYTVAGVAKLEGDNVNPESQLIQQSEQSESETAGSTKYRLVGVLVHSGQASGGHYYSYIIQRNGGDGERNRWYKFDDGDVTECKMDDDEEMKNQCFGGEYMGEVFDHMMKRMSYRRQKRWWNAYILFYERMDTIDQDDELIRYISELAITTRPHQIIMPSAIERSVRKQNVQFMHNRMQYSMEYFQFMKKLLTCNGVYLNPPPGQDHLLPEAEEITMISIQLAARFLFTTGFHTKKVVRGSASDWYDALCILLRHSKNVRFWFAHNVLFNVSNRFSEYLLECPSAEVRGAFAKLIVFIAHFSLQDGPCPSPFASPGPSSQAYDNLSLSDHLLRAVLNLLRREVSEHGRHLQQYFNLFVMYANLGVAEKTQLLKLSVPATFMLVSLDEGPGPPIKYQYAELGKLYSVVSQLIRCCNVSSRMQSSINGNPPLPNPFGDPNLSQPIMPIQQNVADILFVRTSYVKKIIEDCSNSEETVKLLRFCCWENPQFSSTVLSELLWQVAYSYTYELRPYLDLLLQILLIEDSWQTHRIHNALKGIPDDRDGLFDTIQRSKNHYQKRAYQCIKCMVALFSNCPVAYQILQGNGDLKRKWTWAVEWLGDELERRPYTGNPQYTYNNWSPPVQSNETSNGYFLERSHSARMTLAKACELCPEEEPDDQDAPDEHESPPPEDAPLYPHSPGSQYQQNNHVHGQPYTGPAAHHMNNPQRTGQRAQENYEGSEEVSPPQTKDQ
Sequence of UniProt P51784 (P51784 whole entry): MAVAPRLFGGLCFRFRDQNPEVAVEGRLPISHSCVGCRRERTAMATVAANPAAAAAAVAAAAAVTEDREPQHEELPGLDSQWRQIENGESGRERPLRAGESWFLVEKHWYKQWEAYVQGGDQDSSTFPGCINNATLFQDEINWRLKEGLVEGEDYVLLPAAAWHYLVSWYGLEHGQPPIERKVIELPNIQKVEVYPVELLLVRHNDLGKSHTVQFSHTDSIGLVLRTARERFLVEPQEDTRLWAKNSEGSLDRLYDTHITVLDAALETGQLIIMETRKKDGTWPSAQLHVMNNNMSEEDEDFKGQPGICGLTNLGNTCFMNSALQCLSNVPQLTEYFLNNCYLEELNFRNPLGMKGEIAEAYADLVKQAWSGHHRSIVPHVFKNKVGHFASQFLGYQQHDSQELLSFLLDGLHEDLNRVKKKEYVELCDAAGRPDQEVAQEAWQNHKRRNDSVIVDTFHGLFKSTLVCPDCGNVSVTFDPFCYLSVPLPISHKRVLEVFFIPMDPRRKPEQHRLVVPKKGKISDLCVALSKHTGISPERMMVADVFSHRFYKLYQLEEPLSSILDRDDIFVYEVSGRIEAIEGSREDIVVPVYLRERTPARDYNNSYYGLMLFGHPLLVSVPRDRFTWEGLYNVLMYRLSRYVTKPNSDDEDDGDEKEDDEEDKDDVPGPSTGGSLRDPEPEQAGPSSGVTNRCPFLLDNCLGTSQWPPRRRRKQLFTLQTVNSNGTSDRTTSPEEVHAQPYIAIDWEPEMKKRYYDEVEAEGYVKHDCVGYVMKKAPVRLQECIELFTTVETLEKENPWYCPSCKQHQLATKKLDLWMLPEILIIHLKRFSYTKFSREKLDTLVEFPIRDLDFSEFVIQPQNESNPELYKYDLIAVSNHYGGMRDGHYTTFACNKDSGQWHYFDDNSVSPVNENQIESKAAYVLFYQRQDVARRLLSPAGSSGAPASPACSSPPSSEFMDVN

O=C(CCl)NC(Cn1ccccc1=O)c1ccccc1 (centres undefined)
inactive: USP9X -0.00544 | UniProt O00487 0.0216 | UniProt O00507 0.0241 | UniProt P51784 0.0376 | UniProt Q5T2D3 0.0727 | UniProt Q8TE49 -0.0581 | UniProt Q9P2H5 0.148 | UniProt Q9UGI0 -0.146 | YOD1 0.00589

— the supplement of paper PMC11732987, “Enantioselective OTUD7B fragment discovery through chemoproteomics screening and high-throughput optimisation” (Communications Chemistry, 2025)
